Reference: ChEMBL document CHEMBL3988442, “University of Dundee, Small-Polar-MMV Screening Library” (2021)
The campaign covered roughly 48,000 compounds. About 13,000 (27%) showed an effect of 50% or more. The list shows a part of the results.

test system: Wolbachia pipientis; assay: Anti-Wolbachia Cell-Based Screen; assay type: functional; set-up: scale not given: in the data most compounds retested in dose-response had high values; details: 5 µM

Structure (SMILES) | Percent Effect [%]
Cn1ccnc1CN1C[C@H]2CN(S(C)(=O)=O)CCN2C1=O | -9.259
O=C1NC2(CCc3ccccc31)CCN(C(=O)c1cccnc1)C2 (stereo not drawn) | 113.1
Cc1cc(C(=O)N2C[C@H](c3ccccc3)[C@@H](N)C2)c2ccc(F)cc2n1 | 109.4
Cn1cc(CN2CCc3onc(C(=O)Nc4cccnc4)c3C2)cn1 | 104.3
CC(C)n1ncc2c1NC(=O)C(C#N)C21CCCC1 (stereo not drawn) | 15.91
CO[C@H]1CN(C(=O)c2cc3ccccc3[nH]2)CC[C@H]1N | 117
COCCN1C2(CCN(C(=O)c3cccs3)C2)c2ccccc2S1(=O)=O (stereo not drawn) | 112.6
O=C(N1CCOCC1)N1CCN(c2ccnc3ccsc23)CC1 | 30.34
CN1CC(=O)N(c2ccsc2)CC12CCN(S(C)(=O)=O)C2.O=C(O)C(F)(F)F (stereo not drawn) | -22.3
CCn1cc(S(=O)(=O)N2CCN(S(=O)(=O)c3ccc(Br)s3)CC2)cn1 | 99.05
CS(=O)(=O)c1ccc(C(=O)N2CCCC(n3ccnc3)C2)cc1 (stereo not drawn) | 96.86
N#CC1COCCN1C(=O)c1cccc2cc[nH]c12 (stereo not drawn) | 105.1
CC(C)N(Cc1cccc(Cl)c1)Cc1nnsc1Cl | 2.005
CCc1cc(=O)[nH]c(-c2ccc(NCCc3ccc(O)cc3)nc2)n1 | -8.547
CCn1cc(CN2CCCN(C(=O)c3ccn(C)c(=O)c3)CC2)cn1 | -5.674
CC1(C)CC(N(Cc2ccncc2)Cc2cccnc2)CC(C)(C)N1.O=C(O)CC(O)(CC(=O)O)C(=O)O | 106.8
CN(c1ccc(F)cc1)S(=O)(=O)c1cc2c(c(C(=O)O)c1)OCCO2 | -14.55
CN(C)CCO[C@H]1CN(Cc2ccc3c(c2)OCO3)[C@@H]2COC[C@H]12.O=C(O)C(F)(F)F.O=C(O)C(F)(F)F | -6.328
O=S(=O)(C1CC1)N1CCc2ncnc(-c3ccc(F)cc3)c2CC1 | 10.52
Cc1ccc(NC2CCN(C(=O)c3cc(C(N)=O)cs3)CC2)nn1 | 7.568
CCC(C)(CC(=O)OC)NC(=O)c1ccc(C(C)=O)cc1 (stereo not drawn) | 5.798
CCNC(=O)CN(CC)C(=O)Cc1csc(C(C)C)n1 | 11.15
CNC(=O)[C@H]1C[C@@H]2CN(S(=O)(=O)c3ccc(C)c(F)c3)C[C@@H]2N1C.O=C(O)C(F)(F)F | -6.907
O=C(c1cn2cc(Cl)cnc2n1)N1CCOCC(O)(CN2CCCC2)C1 (stereo not drawn) | -2.711
Cc1nc(CC(=O)N2CCC(c3nn(C)c4ncccc34)CC2)cs1.Cl | 92.52

Structure (SMILES) | Percent Effect [%]
CN(C)CCO[C@@H]1CC[C@H]2[C@H]1OCCN2C(=O)c1ccncc1 | 113.2
Cc1ccc(NC2CCN(C(=O)Cc3ccc(C)s3)CC2)nn1 | 88.11
Cc1ccccc1-c1noc(CN2CC(n3cccn3)C2)n1 | 17.98
CC(=O)N1CCC(Cc2cccc(-c3c(C)noc3C)n2)C1 (stereo not drawn) | 135.5
O=C(NCc1ccco1)[C@H]1C[C@@H]2CCN(c3ccncn3)C[C@@H]2O1.O=C(O)C(F)(F)F | 48.28
Fc1cc(CNCCn2cccn2)ccc1-n1cncn1 | -7.055
CN1C[C@@H]2CN(Cc3ccsc3)CCC[C@]2(C(=O)O)C1.O=C(O)C(F)(F)F.O=C(O)C(F)(F)F | 3.355
CC(=O)N1CCC(n2nccc2-c2cnc(N3CCCC3)nc2)CC1 | 98.34
COc1ncccc1CNC(=O)CN1CCCCCC1=O | -54.83
O=C(CO)N1CCC2(CC1)CC(=O)N(Cc1cc(F)cc(F)c1)C2 | 130.8
Cc1cc(C)n(CC2CCCN2C(=O)c2cccnc2N(C)C)n1 (stereo not drawn) | 118
CO[C@@H]1CCN(Cc2cccs2)[C@H]1Cc1ccncc1 | 4.278
O=C(O)CC1CN(S(=O)(=O)c2cccc(F)c2)c2ccccc21 (stereo not drawn) | -14.9
CC1N(CC2CC2)C(=O)COC12CCN(C(=O)c1ccno1)CC2 (stereo not drawn) | -9.759
c1ccc2[nH]c(C3CCN(Cc4noc(C5CC5)n4)CC3)cc2c1 | -4.924
Cc1ccoc1C(=O)NC1CCN(Cc2cccc3c2OCCO3)CC1 | 4.934
CN1CCN(CCC(F)(F)C(F)F)CC12CCNC(=O)CC2 (stereo not drawn) | 7.69
COCc1n[nH]c2c1CN(Cc1cccs1)C2.O=C(O)C(F)(F)F | 1.549
CC(C)NC(=O)N1CCOC2(CCCN(c3ncccc3F)C2)C1.O=C(O)C(F)(F)F (stereo not drawn) | 108.5
CCC[C@@H]1CN(Cc2cc3c(cc2OC)OCCO3)C[C@H]1C(=O)O | -0.5486
CCC1CCCCN1C(=O)c1ccc2[nH]nnc2c1 (stereo not drawn) | 1.78
O=C(CN1CCCCCC1)NCc1ccc2[nH]c(=O)[nH]c2c1 | 33.1
O=S(=O)(c1ccc(F)cc1)N1CCN(CCCn2ccnc2)CC1 | 9.586
CN(C(=O)CN1CCC(c2cc3ccccc3[nH]2)CC1)C(C)(C)C#N | -0.1259
c1ccc(-c2cnc(CNC3CCc4ncnn4C3)o2)cc1 (stereo not drawn) | 7.622

Structure (SMILES) | Percent Effect [%]
CCc1noc(C(C)N2CCN(Cc3noc(C)n3)CC2)n1 (stereo not drawn) | -22.55
CCC(C)Oc1ccccc1CN1Cc2ncccc2C1=O (stereo not drawn) | 3.69
O=C1CCC2(CCN(Cc3cc(F)ccc3Cl)CC2)CN1C1CCCC1 | -0.02537
CC1CN(C(=O)NCc2cccc(C#N)c2)CCN1CC(F)(F)F (stereo not drawn) | -8.516
CC(NC(=O)Nc1nccs1)C(=O)NC1CCCC1 (stereo not drawn) | 13.07
O=C(NCCN1CCc2ccccc21)c1cc(-c2ccc(O)cc2)n[nH]1 | -2.452
CC1CN(C(=O)CN(Cc2ccccc2)C2CC2)CCO1 (stereo not drawn) | 126.4
CCOC(=O)C1CN(S(=O)(=O)CC)Cc2ncn(CC)c21 (stereo not drawn) | 10.83
CC(C)(C)c1ccc(=O)n(CN2CCCC(C(F)(F)F)C2)n1 (stereo not drawn) | -4.138
COc1ccc(-n2ncc(C(C)NC3CCSCC3)c2C)cc1 (stereo not drawn) | -4.294
COCCOc1ccc(S(=O)(=O)Nc2cccnc2O)cc1C | -11.72
O=C(c1cnccn1)N1CCn2cnc(COCC3CC3)c2C1 | -16.54
CCn1cc(S(=O)(=O)NC2CCCC2)cn1 | 8.847
CCS(=O)(=O)N1CCC2(CCN(C(=O)c3cccs3)CC2)CC1 | 97.57
COC(=O)CSc1nnc(CCNC(=O)OC(C)(C)C)o1 | 120.8
CC(C)NC(=O)C1CN(C(=O)c2ccco2)CC12CCOCC2 (stereo not drawn) | 3.507
Cc1nnc([C@]23COC[C@H]2CN(Cc2cnn(C)c2)C3)o1.O=C(O)C(F)(F)F | -19.13
CSCc1cc(F)ccc1CNCc1cccnc1 | 101.5
Cc1cccc(CN2C[C@@H]3CN(C(=O)c4ccsc4)C[C@@H]3C2=O)n1.O=C(O)C(F)(F)F | -3.63
CC(NC(=O)CNC(=O)OC(C)(C)C)c1ccc(Cl)s1 (stereo not drawn) | -4.782
CCc1nnc2n1CCN(Cc1csc(-c3cnn(C)c3)n1)C2 | -17.9
O=C(c1ccccc1F)N1CCN(CCCn2cncn2)CC1 | -12.58
CC(C)c1ccn(C2(C(=O)O)CCN(c3cc(C(N)=O)ccn3)CC2)n1 | 10.23
CCOCc1nc(-c2ccc(F)cc2Cl)n(C2CCN(C)CC2)n1 | 110.7
CC(=O)N1CCN(c2ccccc2CNc2ccc3[nH]ncc3c2)CC1 | -1.242

Structure (SMILES) | Percent Effect [%]
Cc1cc(NCC(=O)N(C)C(C)c2cccs2)c(C(N)=O)cc1F (stereo not drawn) | -3.325
O=C1OC2(CCN(C3CCCOC3)CC2)CN1CCc1ccccc1 (stereo not drawn) | 0.1893
CNc1cc(C2CCCN(C(=O)c3ccc(=O)[nH]n3)C2)ccn1 (stereo not drawn) | 169.1
CN(Cc1ccc(F)cc1)S(=O)(=O)N1CCOCC1 | -4.525
COC(=O)CCNC(=O)C1CC(=O)N(C2CCCC2)C1 (stereo not drawn) | -11.01
CN(C)C(C(=O)N1CCCN(C(=O)C2CCC2)CC1)c1ccccc1F (stereo not drawn) | -11.1
CC(C)n1c(=O)c2ccccc2n(CCN(C)C)c1=O.Cl | 91.55
CCc1cnc2c(c1Nc1ccc(C)c(F)c1)c(=O)n(C)c(=O)n2C | 84.08
COCCN1CC[C@]2(CN(C(=O)c3ccc[nH]3)C[C@H]2C)C1=O | 91.74
Cn1cc(CCCN2CCN(Cc3cccc(O)c3)CC2)cn1 | 5.998
CN(C)C(=O)CN1CCc2ncnc(NC3CCC3)c2CC1.O=C(O)C(F)(F)F | 114.3
Cc1c(S(=O)(=O)N2CCCC2c2nnc(-c3ccsc3)o2)cnn1C (stereo not drawn) | 130.9
Cc1ccc(F)c(C(=O)Nc2cccc(CCN3CCCC3)c2)c1 | -3.643
CC(=O)N1CCCC2(CN(Cc3ccc(F)cc3)CCO2)C1.O=C(O)C(F)(F)F (stereo not drawn) | -7.517
Cc1cccc(CN2CC3(CCNCC3)OCC2=O)n1 | -5.931
COC(=O)CCCNC(=O)N1CCc2c(F)ccc(F)c2C1 | -9.292
CN1CC(Nc2ccc(Br)cc2C#N)CCC1=O (stereo not drawn) | -7.586
CCCNC(=O)N1CCc2ccc(S(=O)(=O)N3CCN(C)CC3)cc2C1 | -8.252
CC(C)(C)N1CC(C(=O)N2CCN(CCn3cncn3)CC2)CC1=O (stereo not drawn) | -32.16
CC(NC(=O)NCCNc1cccc(F)c1C#N)c1cccs1 (stereo not drawn) | 10.58
CN(Cc1nc(C2CC2)no1)C1CCCN(c2cccnn2)C1 (stereo not drawn) | -5.639
CN1Cc2c(C(=O)NC3CCCCC3)ncn2-c2ccccc2S1(=O)=O.O=C(O)C(F)(F)F | 115.3
CN(C)[C@@H]1CN(Cc2ccc(O)cc2)C[C@H]1c1cn(C)c2ccccc12.Cl | 86.16
